Source: PubChem (several laboratories)
MazF activator – activators of E. coli MazEF toxin-antitoxin RNase; P0AE70; 0.32% of 350,000 active; activation, % at 20 µM; FAM/BHQ RNA-DNA oligo cleavage fluorescence, 5 h; in the data active = activation above about 50%
Target sequence (P0AE70 whole entry, looked up): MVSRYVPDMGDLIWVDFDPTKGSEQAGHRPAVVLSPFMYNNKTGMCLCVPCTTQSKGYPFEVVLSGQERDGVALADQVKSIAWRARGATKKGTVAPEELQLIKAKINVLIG
PriA SSB inh – blocks PriA binding to SSB C-terminal tail | inhibition, % at 33 µM | AlphaScreen SSBct-PriA binding, biotinylated peptide | 0.6% of 430,000 active; in the data active = inhibition mostly above about 37%, no sharp cut-off; inactive = mostly below about 20%
ugtP null kill – growth inhibition of S. aureus ugtP deletion strain; S. aureus RN4220 ugtP deletion, OD600 growth, 16 h; growth inhibition, % (concentration not given with the values); 0.54% of 330,000 active; AID 1259309; in the data active = growth inhibition above about 68%
BJeLR viability – BJeLR cell viability loss; BJeLR (HRASV12) viability, CellTiter-Glo ATP luminescence, 48 h; inhibition, % (no concentration beside the values); 0.17% of 300,000 active; AID 1554; in the data active = inhibition above about 50%
RN4220 kill – kills Staphylococcus aureus RN4220 | S. aureus RN4220 growth, OD600, 16 h | inhibition, % (no concentration beside the values) | 0.33% of 330,000 active | AID 1259311; in the data active = inhibition above about 85%
Each line names hits and unclear results; the compound was inactive in the other large screens. Hits are enriched below; roughly 1.2% of the tested compounds scored in any of these assays.

COc1ccc(Cn2c(=O)[nH]c3cc(C(=O)NCCCOC(C)C)ccc3c2=O)cc1	none
CCC1(OC(=O)CN)C(=O)OCc2c1cc1n(c2=O)Cc2cc3ccccc3nc2-1 (stereo unspecified)	BJeLR viability 90
O=C(COC(=O)[C@@H]1CCCN1C(=O)c1cccs1)Nc1ccc(F)cc1[N+](=O)[O-]	none
O=c1[nH]c(=O)n(C2OC(CO)C(O)C2O)cc1Br (stereo unspecified)	none
CCCC(=O)Nc1ccc2c(c1)OCC(C)(C)C(=O)N2CC(C)C	none (no result: MazF activator, ugtP null kill, BJeLR viability, RN4220 kill)
COc1ccc(OC)c(-c2cc(C3CCN(c4cc(Cl)nc(N)n4)CC3)[nH]n2)c1	none (no result: PriA SSB inh)
COc1cc(/C=N\NC(=O)c2ccccc2O)cc(Br)c1O	none (no result: MazF activator, ugtP null kill, BJeLR viability, RN4220 kill)
O=C(Nc1ccc2nc(-c3ccccc3)[nH]c2c1)c1ccco1	none
CCOC(=O)c1sc2ncnc(NCC(c3cccs3)N(C)C)c2c1C (stereo unspecified)	none
CN1CCN(c2ccc(NC(=O)c3ccc([N+](=O)[O-])o3)cc2Cl)CC1	ugtP null kill 100.7, RN4220 kill 99.3
COc1cccc(C2CN(c3ccc(F)cc3F)N=C2c2cccs2)c1OC (stereo unspecified)	ugtP null kill 88
CCCCN1C(=O)/C(=C/C=C2\SCCN2C)SC1=S	MazF activator 530.0
CC(C)(C)c1cc([N+](=O)[O-])cc(C(C)(C)C)c1O	ugtP null kill 93, RN4220 kill 88
CCCc1nnc(NC(=O)c2c(O)c3cccc4c3n(c2=O)CCC4)s1	ugtP null kill 96, RN4220 kill 88 (no result: MazF activator, PriA SSB inh)
Cc1cccc(C(=O)NC(=S)Nc2ccc(Cc3ccncc3)cc2)c1	none
COc1ccc(NC(=O)c2cc(-c3ccccc3O)n[nH]2)cc1Cl	none
COCCN1CCCc2ccc(NS(=O)(=O)c3ccc(C(C)(C)C)cc3)cc21	PriA SSB inh 39 (no result: MazF activator, ugtP null kill, BJeLR viability, RN4220 kill)
COc1ccc(C#Cc2c(-c3ccccc3)n(-c3ccccc3)c3ccc(CO)cc23)cc1	none (no result: BJeLR viability)
COc1ccc(OC)c2sc(N(CCCn3ccnc3)C(=O)COc3ccccc3)nc12	PriA SSB inh 73 (no result: MazF activator, ugtP null kill, BJeLR viability, RN4220 kill)
CCOC(=O)NN=Cc1ccc(F)cc1	none (no result: MazF activator, BJeLR viability)
CCc1c2c(nc3ccc(OC(=O)N4CCC(N5CCCCC5)CC4)cc13)-c1cc3c(c(=O)n1C2)COC(=O)[C@]3(O)CC	BJeLR viability 56
CCC[C@@H](CN1CCC[C@H]1CN1C(N)=NC[C@@H]1Cc1ccccc1)N1C[C@@H]([C@H](C)CC)N(CCCC2CCCC2)C1=N	none (no result: ugtP null kill, BJeLR viability, RN4220 kill)
O=Cc1cc2ccccc2nc1SCc1ccc(Cl)cc1	BJeLR viability 63
Cc1c(C(=O)NCC(c2cccc3ccccc23)N2CCOCC2)cccc1[N+](=O)[O-] (stereo unspecified)	none (no result: MazF activator, ugtP null kill, BJeLR viability, RN4220 kill)
O=C(c1cccc(F)c1)N1CCN(c2cc(N3CCCCC3)c(F)cc2[N+](=O)[O-])CC1	PriA SSB inh 42
O=C(NC1CCCC1)C1CCN(C(=O)c2cc(Cl)ccc2Cl)CC1	none
O=C(Oc1c(CN2CCOCC2)cc(Cl)c2cccnc12)c1ccccc1	none
COc1ccc(-c2cc(C3CCN(c4cc(Cl)nc(N)n4)CC3)[nH]n2)cc1	ugtP null kill 95
COC(=O)[C@@]1(Cc2ccc(F)cc2)C2C(CC(=O)C2CC(=O)C(=O)N(C)C)CN1C(=O)c1ccccc1 (stereo partly specified)	none (no result: MazF activator, PriA SSB inh, BJeLR viability)
CCc1cccc2sc(N(CCCn3ccnc3)C(=O)c3cccc(OC)c3OC)nc12	PriA SSB inh 42 (no result: MazF activator, ugtP null kill, BJeLR viability, RN4220 kill)
O=C1C=C(c2c(O)ccc3ccccc23)c2ccccc2C1=O	MazF activator 80 (no result: ugtP null kill, BJeLR viability, RN4220 kill)
CC(=O)OC[C@H]1O[C@@H](Sc2cccc3cccnc23)[C@H](OC(C)=O)[C@@H](OC(C)=O)[C@H]1OC(C)=O	PriA SSB inh 40
CS(=O)(=O)N1CCc2cc(S(=O)(=O)NCCNS(=O)(=O)c3ccc4c(c3)CCN4S(C)(=O)=O)ccc21	none
O=C(Nc1cccc(-c2nc3ccccc3[nH]2)c1)c1cccc(NC(=O)c2ccco2)c1	MazF activator 66
Cc1cccn2c(=O)c3cc(C(=O)O)n(C)c3nc12	none (no result: ugtP null kill, RN4220 kill)
O=c1[nH]c(=O)n([C@H]2C[C@H](O)[C@@H](CO)O2)cc1F	BJeLR viability 93 (no result: ugtP null kill, RN4220 kill)
CC(=O)Nc1ccc([As](=O)(O)c2ccc([N+](=O)[O-])cc2)cc1	none
Cc1cccc(C(=O)NC(C)C(=O)Nc2nc(-c3ccccn3)cs2)c1 (stereo unspecified)	PriA SSB inh 100 (no result: MazF activator, ugtP null kill, BJeLR viability, RN4220 kill)
CCN(CC)CCCNC(=O)Cn1ncc2c(=O)oc3ccc(C)cc3c21	none
NC(=O)NC(=O)CSc1nc(-c2ccccc2)c(-c2ccccc2)n1CC1CCCO1 (stereo unspecified)	none
CC(C)C(=O)N1CCN(c2ccc(NC(=O)c3ccc([N+](=O)[O-])o3)cc2Cl)CC1	none (no result: BJeLR viability)
COc1cccc(OC)c1C(=O)NCc1sc2nc(-c3ccc(F)cc3)cn2c1C	none (no result: MazF activator, ugtP null kill, BJeLR viability, RN4220 kill)
CCn1c(COc2cccc3ccccc23)nnc1SCC(=O)OC1CCCCC1	ugtP null kill 99, RN4220 kill 99
CC(C)=CCC12Oc3cc(O)ccc3C1(O)Oc1cc3c(c(O)c1C2=O)C=CC(C)(C)O3 (stereo unspecified)	ugtP null kill 97
